Experimental data taken from PubChem BioAssay AID1159580 (chemical genetic matrix, 2015).
Out of some 5,500 compounds screened, about 2,000 (36%) were called active. About 18% were inconclusive and are not listed. Rule as the data show it: active = normalized growth mostly below about 0.91 (no sharp cut-off); inconclusive = no clear call, values can overlap the other calls; inactive = mostly above about 0.92. Some of the results follow.

Assay: chemical genetic growth profiling, strain panel (AID 1159580);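 also: tested at 20 µM; growth read once vehicle control cultures reached saturation at 30 °C; 1 = growth at the plate median or of vehicle wells; lower values mean less growth of the strain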
Conditions: growth OD

Measured: normalized growth

CC(C)CCCC(C)[C@H]1CCC2C3CC=C4C[C@@H](O)CC[C@]4(C)C3CC[C@@]21C (some centres undefined)
inactive: S. cerevisiae deletion strains, locus YJR075W, strain HOC1, hits give low values 1.02 | S. cerevisiae deletion strains, locus YKL009W, strain mrt4, hits give low values 0.99 | S. cerevisiae deletion strains, locus YKL068W, hits give low values 1 | S. cerevisiae deletion strains, locus YKL085W, strain MDH1 (second series), hits give low values 0.999 | S. cerevisiae deletion strains, locus YKL085W, strain MDH1, hits give low values 0.999 | S. cerevisiae deletion strains, locus YKL160W, strain elf1, hits give low values 1.01 | S. cerevisiae deletion strains, locus YKL190W, strain CNB1, hits give low values 1.01 | S. cerevisiae deletion strains, locus YKR001C, strain vps1, hits give low values 0.985 | S. cerevisiae deletion strains, locus YKR026C, strain gcn3, hits give low values 0.988 | S. cerevisiae deletion strains, locus YKR091W, strain srl3, hits give low values 0.981 | S. cerevisiae deletion strains, locus YLL001W, strain dnm1, hits give low values 1 | S. cerevisiae deletion strains, locus YLL026W, hits give low values 0.993 | S. cerevisiae deletion strains, locus YLL041C, strain sdh2, hits give low values 0.968 | S. cerevisiae deletion strains, locus YLR027C, strain aat2, hits give low values 0.981 | S. cerevisiae deletion strains, locus YLR039C, strain RIC1, hits give low values 1.02 | S. cerevisiae deletion strains, locus YLR058C, strain SHM2, hits give low values 1.01 | S. cerevisiae deletion strains, locus YLR102C, strain apc9, hits give low values 0.995 | S. cerevisiae deletion strains, locus YLR113W, strain HOG1, hits give low values 1.04 | S. cerevisiae deletion strains, locus YLR221C, strain rsa3, hits give low values 1.08 | S. cerevisiae deletion strains, locus YLR258W, strain gsy2, hits give low values 1 | S. cerevisiae deletion strains, locus YLR262C, strain YPT6 (second series), hits give low values 0.987 | S. cerevisiae deletion strains, locus YLR262C, strain YPT6, hits give low values 1.02 | S. cerevisiae deletion strains, locus YLR268W, strain sec22, hits give low values 0.963 | S. cerevisiae deletion strains, locus YLR320W, strain mms22, hits give low values 1.01 | S. cerevisiae deletion strains, locus YLR330W, strain CHS5, hits give low values 1.02 | S. cerevisiae deletion strains, locus YLR342W, strain FKS1 (second series), hits give low values 1.02 | S. cerevisiae deletion strains, locus YLR342W, strain FKS1, hits give low values 0.968 | S. cerevisiae deletion strains, locus YLR357W, strain rsc2, hits give low values 0.983 | S. cerevisiae deletion strains, locus YLR370C, strain arc18, hits give low values 0.974 | S. cerevisiae deletion strains, locus YLR371W, strain rom2, hits give low values 0.988 | S. cerevisiae deletion strains, locus YLR384C, strain iki3, hits give low values 0.97 | S. cerevisiae deletion strains, locus YLR418C, strain cdc73, hits give low values 1 | S. cerevisiae deletion strains, locus YML016C, strain PPZ1, hits give low values 1.01 | S. cerevisiae deletion strains, locus YML032C, strain rad52, hits give low values 1 | S. cerevisiae deletion strains, locus YML120C, strain ndi1, hits give low values 0.975 | S. cerevisiae deletion strains, locus YML124C, strain tub3, hits give low values 0.999 | S. cerevisiae deletion strains, locus YMR058W, strain fet3, hits give low values 0.972 | S. cerevisiae deletion strains, locus YMR078C, strain ctf18, hits give low values 0.999 | S. cerevisiae deletion strains, locus YMR125W, strain sto1, hits give low values 0.94 | S. cerevisiae deletion strains, locus YMR129W, hits give low values 0.975 | S. cerevisiae deletion strains, locus YMR205C, strain PFK2, hits give low values 1 | S. cerevisiae deletion strains, locus YMR223W, strain ubp8, hits give low values 1.02 | S. cerevisiae deletion strains, locus YMR231W, strain pep5, hits give low values 0.967 | S. cerevisiae deletion strains, locus YMR263W, strain SAP30, hits give low values 1.02 | S. cerevisiae deletion strains, locus YMR307W, strain GAS1, hits give low values 1.04 | S. cerevisiae deletion strains, locus YNL067W, strain RPL9B, hits give low values 1 | S. cerevisiae deletion strains, locus YNL071W, strain lat1, hits give low values 0.966 | S. cerevisiae deletion strains, locus YNL183C, strain NPR1, hits give low values 0.962 | S. cerevisiae deletion strains, locus YNL209W, strain ssb2, hits give low values 0.98 | S. cerevisiae deletion strains, locus YNL233W, strain BNI4, hits give low values 1.02 | S. cerevisiae deletion strains, locus YNL248C, strain rpa49, hits give low values 0.963 | S. cerevisiae deletion strains, locus YNL250W, strain rad50, hits give low values 1.02 | S. cerevisiae deletion strains, locus YNL271C, strain bni1, hits give low values 0.994 | S. cerevisiae deletion strains, locus YNL298W, strain CLA4, hits give low values 0.995 | S. cerevisiae deletion strains, locus YNL307C, strain MCK1, hits give low values 0.987 | S. cerevisiae deletion strains, locus YNL322C, strain KRE1 (second series), hits give low values 0.964 | S. cerevisiae deletion strains, locus YNL322C, strain KRE1, hits give low values 1.01 | S. cerevisiae deletion strains, locus YNR049C, strain mso1, hits give low values 0.981 | S. cerevisiae deletion strains, locus YNR052C, strain pop2, hits give low values 0.99 | S. cerevisiae deletion strains, locus YOL012C, strain htz1 0.694 | S. cerevisiae deletion strains, locus YOL147C, strain pex11, hits give low values 0.99 | S. cerevisiae deletion strains, locus YOR001W, strain rrp6, hits give low values 0.99 | S. cerevisiae deletion strains, locus YOR061W, strain CKA2, hits give low values 1.01 | S. cerevisiae deletion strains, locus YOR069W, strain VPS5, hits give low values 1.01 | S. cerevisiae deletion strains, locus YOR070C, strain gyp1, hits give low values 1.07 | S. cerevisiae deletion strains, locus YOR080W, strain dia2, hits give low values 0.991 | S. cerevisiae deletion strains, locus YOR083W, strain WHI5, hits give low values 1.03 | S. cerevisiae deletion strains, locus YOR106W, strain vam3, hits give low values 0.988 | S. cerevisiae deletion strains, locus YOR136W, strain idh2, hits give low values 0.99 | S. cerevisiae deletion strains, locus YOR144C, strain elg1, hits give low values 0.986 | S. cerevisiae deletion strains, locus YOR184W, strain ser1, hits give low values 0.984 | S. cerevisiae deletion strains, locus YOR231W, strain MKK1, hits give low values 1.03 | S. cerevisiae deletion strains, locus YOR265W, strain rbl2, hits give low values 0.989 | S. cerevisiae deletion strains, locus YOR270C, strain vph1, hits give low values 0.901 | S. cerevisiae deletion strains, locus YOR290C, strain snf2, hits give low values 0.987 | S. cerevisiae deletion strains, locus YOR316C, strain cot1, hits give low values 0.987 | S. cerevisiae deletion strains, locus YPL051W, strain arl3, hits give low values 1.03 | S. cerevisiae deletion strains, locus YPL055C, strain LGE1, hits give low values 1.03 | S. cerevisiae deletion strains, locus YPL078C, strain atp4, hits give low values 0.98 | S. cerevisiae deletion strains, locus YPL106C, strain sse1, hits give low values 0.999 | S. cerevisiae deletion strains, locus YPL240C, strain hsp82, hits give low values 0.985 | S. cerevisiae deletion strains, locus YPL241C, strain CIN2, hits give low values 1.01 | S. cerevisiae deletion strains, locus YPL256C, strain CLN2, hits give low values 1.01 | S. cerevisiae deletion strains, locus YPR119W, strain clb2, hits give low values 0.992 | S. cerevisiae deletion strains, locus YPR141C, strain kar3, hits give low values 0.995 | S. cerevisiae deletion strains, locus YPR163C, strain tif3, hits give low values 0.988 | S. cerevisiae deletion strains, locus YPR167C, strain met16, hits give low values 0.995 | S. cerevisiae deletion strains, strain wtn01, hits give low values 0.972 | S. cerevisiae strains, strain wild type, hits give low values 1
